Sampled rows, rich in hits. Any-hit rate of the full collection: about 10%.
CCT chaperon mod: changes cytosolic chaperonin activity; 360,000 compounds, 0.3% hits; activity change, % (concentration not given with the values), hits read low; purified chaperonin ATPase assay, HTRF ADP detection, 30 min; AID 651819; in the data active means activity change below about -30%
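First, chaperonin was dispensed at 40 nM or 20 nM final depending on batch activity. Next, compounds were pinned at 76 uM and ATP added at 10 uM. After 30 min at 37 °C, ADP detection reagents ran 30 min at ambient temperature.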
VDR inhibitor: vitamin D3 receptor (human) inhibition; VDR-SRC2-3 peptide fluorescence polarization, 2 h; P11473; AID 504847; 400,000 compounds, 0.93% hits; Potency, µM, without a hit: max response, negative = inhibition, usual class: inhibitors; further: potency means the concentration at half of the fitted maximal effect
Target sequence (P11473 whole entry, looked up): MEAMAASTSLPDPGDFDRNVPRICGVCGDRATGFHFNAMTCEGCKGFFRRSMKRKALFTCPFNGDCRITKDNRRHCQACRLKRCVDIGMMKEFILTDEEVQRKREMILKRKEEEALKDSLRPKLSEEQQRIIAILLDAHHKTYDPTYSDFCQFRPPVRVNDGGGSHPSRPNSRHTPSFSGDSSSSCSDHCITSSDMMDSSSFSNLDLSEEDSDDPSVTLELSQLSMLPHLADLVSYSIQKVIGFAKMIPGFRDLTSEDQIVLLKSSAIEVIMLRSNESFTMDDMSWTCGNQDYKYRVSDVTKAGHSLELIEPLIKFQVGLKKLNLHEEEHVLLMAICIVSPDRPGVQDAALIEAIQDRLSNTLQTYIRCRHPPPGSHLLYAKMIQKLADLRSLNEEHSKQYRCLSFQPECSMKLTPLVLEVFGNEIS
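Signal is fluorescence polarization, reporting how far test compounds block the interaction of VDR with the SRC2-3 coregulator peptide after a 2 h room-temperature incubation.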
PLK1 PBD block: blocks phosphopeptide binding to human PLK1 polo-box domain. P53350. Plk1 PBD binding of FITC phosphopeptide, fluorescence polarization. Potency, µM, for inactives: max response, negative = inhibition, hits mostly inhibitors. 360,000 compounds, 2.8% hits. AID 720504; further: potency means the concentration at half of the fitted maximal effect; series mostly up to about 57 µM; nearly all actives have a fitted effect of over 65% in size
MmCpn inh: blocks the Methanococcus maripaludis chaperonin Mm-Cpn; purified Mm-Cpn ATPase, ADP Transcreener TR-FRET; Potency, µM (titrated, usually from 76.9 µM), for inactives: at the highest dose activity, negative = inhibition, hits mostly inhibitors; 330,000 compounds, 0.031% hits; AID 504842; further: potency means the concentration at half of the fitted maximal effect; nearly all actives have a fitted effect of over 80% in size
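Eu-cryptate anti-ADP/ADP-d2 competition gives a ratio inversely related to ADP. Enzyme at 25 nM was pre-exposed to compound for 10 min, then given 10 uM ATP for 30 min, 37°C throughout.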
Sfp inh: blocks B. subtilis Sfp PPTase activity | Q9F4F7 | 310,000 compounds, 3.5% hits | Potency, µM, without a hit: largest response in the series, negative = inhibition, most hits filed as inhibitors | AID 1490 | Biochemical Sfp PPTase activity, qHTS;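 further: the enzyme is Sfp with the accession as filed and its product quenches rhodamine fluorescence; potency means the concentration at half of the fitted maximal effect; 0% = enzyme reaction without inhibitor and -100% = no enzyme wells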
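Reaction rates are the 30-min fluorescence difference (ex 525, em 598 nm) in wells containing 15 nM Sfp, 5 uM rhodamine-CoA and 12.5 uM BHQ-2-YbbR at pH 7.6 with 10 mM MgCl2.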
G9a inh: inhibitors of human histone lysine methyltransferase G9a; Q96KQ7; 350,000 compounds, 8.8% hits; Potency, µM (titrated, usually from 102 µM), for the others: top-dose activity, negative = inhibition, usual class: inhibitors; AID 504332; G9a H3K9 monomethylation, AlphaScreen, 2 h; further: potency means the concentration at half of the fitted maximal effect; nearly all actives have a fitted effect of over 75% in size
Target sequence (Q96KQ7 913-1193 limits assumed): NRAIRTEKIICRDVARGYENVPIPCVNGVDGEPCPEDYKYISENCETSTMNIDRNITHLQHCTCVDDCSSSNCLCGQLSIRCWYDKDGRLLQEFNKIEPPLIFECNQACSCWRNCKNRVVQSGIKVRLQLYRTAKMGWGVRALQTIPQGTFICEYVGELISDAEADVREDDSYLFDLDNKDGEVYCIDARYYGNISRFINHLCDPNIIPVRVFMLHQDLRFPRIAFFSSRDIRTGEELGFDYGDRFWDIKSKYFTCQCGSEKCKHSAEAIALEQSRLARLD
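Using a bead-based AlphaScreen, monomethylated H3K9 product from 2 h room-temperature reactions (G9a 20 nM, peptide 500 nM, SAM 20 uM) was detected with 0.5 ug/mL rabbit anti-H3K9me1 antibody.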
* hit, by the source's call; ? = inconclusive; . = no result shown; ! = repeats disagree; [ ] = remark or other dose. Unless noted, the call rests on the fitted dose curve; in most records, active means well fitted curve in the direction sought with a large enough effect; inconclusive means small, poorly fitted or top-dose-only effect, or another doubt; inactive means no such curve, though single readings can be large; an effect the other way counts as inactive or inconclusive. Unless noted, on the % scale 0 is the no-effect control and ±100 the full control effect.

SMILES	CCT chaperon mod	VDR inhibitor	PLK1 PBD block	MmCpn inh	Sfp inh	G9a inh
Cc1ccc(-n2nc(C)c3c(C(=O)NCCc4ccc(S(N)(=O)=O)cc4)cc(C)nc32)cc1	.	6%	.	.	.	0%[59 µM]
Cc1cc(/C=N/Nc2ccc([N+](=O)[O-])cn2)c(C)n1-c1ccc(C(=O)O)cc1	3	-21%	-14%	-5%	56µM*	50µM*
CCOC(=O)c1sc(N)c(C(=O)OCC)c1C	-1	1%	-15%	0%	1%	7%[59 µM]
Cc1n[nH]c(C)c1CCC(=O)N/N=C/c1cccc([N+](=O)[O-])c1	0	2%	-14%	1%	18%	-2%
Cc1ccc(OCC(=O)OCc2cc(=O)n3nc(-c4cccs4)sc3n2)cc1C	.	24%	.	.	.	4%[59 µM]
CCCCOC(=O)Nc1ccc(N2CCCCC2)cc1	-4	-12%	-7%	-2%	-26%	7.9µM*
COc1cc2[nH]c(=S)nc(NCC3CCCO3)c2cc1OC (stereo not given)	-1	-9%	-13%	-6%	-9%	?
OCCNc1nc(Nc2cccc(O)c2)nc2ccccc12	0	6%	-7%	0%	-17%	71µM*
COc1cc(-c2nnc(SCC(=O)c3cc(C)n(CC4CCCO4)c3C)o2)cc(OC)c1OC (stereo not given)	-2	-10%	-8%	-5%	89µM*	-27%[12.7 µM]
CSc1nc(N(CCO)CCO)c2sc3nc(-c4ccco4)c4c(c3c2n1)CCC4	-2	-11%	?	-11%	18µM*	13µM*
O=C(c1ccco1)n1c(=S)nc2ccccn21	-1	?	25µM*	-4%	-21%	?
Cc1cccc(-c2n[nH]c(=S)n2/N=C/c2ccc(C)s2)c1	1	0%	-21%	0%	?	1.1µM*
COc1ccc(-c2nc(CSCC(=O)NCCc3ccc(OC)c(OC)c3)c(C)o2)cc1	.	8%	.	.	.	-26%[59 µM]
N=C1/C(=C/c2coc3ccccc3c2=O)C(=O)N=C2SC(c3ccco3)=NN12	-13	?	?	-1%	40µM*	.
O=C(O)C/C(=C\c1cc2c(cc1Br)OCO2)c1nc2ccccc2s1	-2	-13%	24µM*	?	?	10µM*
O=C(Nc1nc(N2C(=O)c3ccccc3C2=O)n(-c2ccccc2)n1)c1ccc(F)cc1	-24	5%	-7%	-13%	?	2%
COC(=O)CSc1nc2ccccc2nc1SCC(=O)OC	2	-3%	-9%	-9%	50µM*	?
Cc1ccccc1NC(=O)Cc1cccc(C(F)(F)F)c1	-2	-3%	-14%	-3%	9%	4%
CC(C)(C)N(Cc1ccccc1)C(=O)COC(=O)CSc1ccc([N+](=O)[O-])cc1	1	-30%	12µM*	1%	.	40µM*
Cn1c(=O)n(C)c2cc(S(=O)(=O)NCc3ccccc3)ccc21	0	-22%	-9%	1%	21%	-23%
COc1ccc(C(=O)N/N=C(/C)c2ccc(N3CCCCC3)cc2)cc1	-1	?	30µM*	0%	-2%	20%[59 µM]
Cc1ccc(NS(=O)(=O)c2cc(NC(=O)c3ccc4c(c3)NC(=O)CS4)ccc2C)c(C)c1	2	?	9.5µM*	-5%	10µM*	7.9µM*
CCOC(=O)c1cc2c(=O)n3ccccc3nc2n(Cc2ccco2)c1=NC(=O)c1cccc(C)c1	.	-18%	.	.	.	13%[59 µM]
N=C1SCC(=O)N1c1ccccc1Cl	-2	-16%	-16%	-2%	8%	15%
O=C(NCc1ccco1)c1ccc(Cn2c(SCc3ccc(F)cc3)nc3cccnc32)cc1	.	-5%	.	.	.	-45%[59 µM]
SMILES	CCT chaperon mod	VDR inhibitor	PLK1 PBD block	MmCpn inh	Sfp inh	G9a inh
CCNc1nc2c(c(=O)n(C)c(=O)n2C)n1Cc1ccc(F)cc1	.	8%	.	.	.	-23%[59 µM]
CCOc1ccc(-c2nonc2NC(=O)c2oc3cc(Br)ccc3c2C)cc1	.	-3%	.	.	.	1%[59 µM]
NC(=O)c1ccc(NC(=O)C2CCN(S(=O)(=O)Cc3ccccc3)CC2)cc1	.	15%	.	.	.	?
CC(C)c1ccc(-c2nnc3n(CCc4ccccc4)c(=O)c4ccccc4n23)cc1	.	17%	.	.	.	-34%[59 µM]
O=C1NCCN1c1ncc([N+](=O)[O-])s1	-1	-10%	13%	0%	13%	-1%[59 µM]
O=C(CN1CCN(c2ccccc2F)CC1)c1ccc(O)cc1O	-1	8%	5%	3%	10%	-28%
COc1cccc(-c2cn3ncsc3n2)c1	.	2%	.	.	.	-25%[59 µM]
CCCC(=O)NC(c1ccc(N(C)C)cc1)c1c(O)ccc2ccccc12 (stereo not given)	0	-4%	-12%	-2%	11%	32µM*
COc1ccccc1-c1ccc(=O)n(CC(=O)NC2CCc3ccccc32)n1 (stereo not given)	-1	0%	-11%	-9%	35µM*	2%
COc1ccc(NC(=O)Cc2ccc(Cl)c(Cl)c2)cn1	-3	-15%	-14%	-1%	8%	2%
COc1cccc(Nc2nc(NCCO)c3ccccc3n2)c1	0	2%	5%	2%	20µM*	?
O=C(NCc1ccc(F)cc1)c1c2c(nc3ccccc13)CCN(Cc1ccccc1)C2	-2	8%	0%	3%	3%	45µM*
CCn1c(SCc2ccccc2)nnc1-c1nonc1NC(C)=O	.	1%	.	.	.	10%[59 µM]
CCN(CC)S(=O)(=O)c1ccc2oc(C(=O)O)c(C)c2c1	-2	5%	-6%	0%	19%	11%[59 µM]
COc1cccc(CNC(=O)c2c(C)nn(-c3cccc(C)c3)c2-n2cccc2)c1	.	9%	.	.	.	9%[59 µM]
O=c1[nH]c2ccc(NCc3ccc(-c4ccc(Cl)cc4)o3)cc2[nH]1	.	17%	.	.	.	-30%[59 µM]
Cc1cc(=O)c(C(=O)N[C@@H](C(=O)N[C@@H]2C(=O)N3C(C(=O)O)=C(CSc4nnnn4C)CS[C@H]23)c2ccc(O)cc2)c[nH]1	.	?	.	.	-23%	-1%[12.7 µM]
Cn1c2ccccc2c2cnn(CC(=O)Nc3ccc(Cl)cc3)c(=O)c21	0	6%	-5%	1%	-1%	5%
Cn1cc(-c2cc3n(n2)CCC(=O)N3CCCC(=O)NCc2ccccc2)c2ccccc21	.	5%	.	.	.	0%[59 µM]
Brc1ccc(-c2cnnc(N3CCCC3)n2)cc1	2	-3%	-15%	2%	-30%	71µM*

Source: PubChem BioAssay (National Center for Advancing Translational Sciences (NCATS))
